# FMDV antiviral = antivirals against foot and mouth disease virus; FMDV antiviral cell-based qHTS; Potency, µM (top dose mostly 57.9 µM), for the others: at the highest dose activity change, negative = inhibition, most hits filed as inhibitors; 410,000 compounds, 1.2% hits; calls by dose curve; tested in HEK293T cells; also: read-out not given here; potency is read from the fitted curve at half-maximal effect; nearly all actives have a fitted effect of over 45% in size
# LASV entry inh = inhibitors of Lassa virus binding or cell entry | AID 540256 | 300,000 compounds, 1.2% hits | Potency, µM (titrated, usually from 37.9 µM), inactives show at the top dose activity change, negative = inhibition, usual class: inhibitors | Lassa virus pseudotype entry inhibition, cell reporter; calls by dose curve; tested in HEK293 cells; also: potency is read from the fitted curve at half-maximal effect; nearly all actives have a fitted effect of over 50% in size
# HCMV antiviral = blocks human cytomegalovirus replication. HFF cells, HCMV-luciferase reporter, 72 h; stronger effect = lower value. activity change, negative = inhibition, % at 57.5 µM. 410,000 compounds, 4.5% hits. AID 1259415; in the data active = activity change below about -60%; inconclusive = no clear call, values can overlap the other calls; inactive = above about -39%
#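 Human foreskin fibroblasts infected with luciferase-reporter HCMV at MOI 1 PFU/cell, compounds at two doses. Luciferase measured 72 h post infection; normalized to buffer-only basal and Salinomycin (10uM) controls.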
# Giardia FBPA inh = blocks Giardia fructose-bisphosphate aldolase activity. A8B2U2. purified Giardia FBPA. Potency, µM (doses to about 59.6 µM), without a hit: at the top dose activity, negative = inhibition, hits mostly inhibitors. 290,000 compounds, 0.71% hits. AID 2451; also: potency is read from the fitted curve at half-maximal effect; nearly all actives have a fitted effect of over 55% in size
# Target sequence (A8B2U2 whole entry, looked up): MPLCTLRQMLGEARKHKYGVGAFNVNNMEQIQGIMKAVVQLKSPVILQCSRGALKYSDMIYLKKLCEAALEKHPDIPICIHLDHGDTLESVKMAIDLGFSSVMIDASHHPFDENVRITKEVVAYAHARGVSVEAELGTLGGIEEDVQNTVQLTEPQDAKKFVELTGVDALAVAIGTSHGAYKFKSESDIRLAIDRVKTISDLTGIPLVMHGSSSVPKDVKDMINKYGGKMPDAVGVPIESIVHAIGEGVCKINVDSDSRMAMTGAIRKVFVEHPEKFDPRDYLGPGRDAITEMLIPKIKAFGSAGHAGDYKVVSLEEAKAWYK
#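 Giardia FBPA (40 nM reagent) was preincubated 10 min at RT with compound (up to 57.5 uM final), then substrate plus GAPDH/TPI/NAD/arsenate coupling system with diaphorase/resazurin was added; resorufin fluorescence (525/598 nm) was read after 20 min.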
# MARV entry inh = blocks Marburg virus binding to or entry into cells; Potency, µM (doses to about 37.8 µM), for inactives: at the top dose activity change, negative = inhibition, actives largely listed as inhibitors; 300,000 compounds, 1.8% hits; Marburg virus pseudotyped entry inhibition, cell reporter; calls by dose curve; tested in HEK293 cells; also: potency is read from the fitted curve at half-maximal effect
# HCV inh = inhibitors of hepatitis C virus infection; 340,000 compounds, 3.4% hits; Huh7.5.1 HCVcc-Cre infection, luciferase reporter, 44 h; AID 651820; Potency, µM (top dose mostly 41.8 µM), without a hit: at the highest dose activity change, negative = inhibition, most hits filed as inhibitors; also: potency is read from the fitted curve at half-maximal effect
#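 HCVcc-Cre virus at an moi near 0.5 was added right after compound to cells cultured 4 h from seeding (1,000 cells/well). Luciferase activity was determined 44 h later, 15 min after substrate addition at RT.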
# Active calls of the source: *; ? = inconclusive; · = not tested or not shown; + = active, no number; [ ] = remark or other dose. Shown are actives, neighbours in structure and some others; about 8.3% of the full set was active somewhere. Unless noted, calls follow the shape of the dose curve; as a rule, active = well fitted curve in the direction sought with a large enough effect; inconclusive = small, poorly fitted or top-dose-only effect, or another doubt; inactive = no such curve, though single readings can be large; an effect the other way counts as inactive or inconclusive. % is scaled to controls: 0 for no effect and ±100 for the full control effect.
SMILES,FMDV antiviral,LASV entry inh,HCMV antiviral,Giardia FBPA inh,MARV entry inh,HCV inh
Cc1cc(Cl)ccc1NS(=O)(=O)c1c(C(=O)N2CCCCCC2)c(C)n(C)c1C,38%,-24%[46.1 µM],-5,·,·,·
c1cncc(-c2nn3c(Cn4nnc5ccccc54)nnc3s2)c1,22%,0%,36,-16%[12.9 µM],3.3µM*,21%
CS(=O)(=O)N1CCN=C1SCc1ccc(Br)cc1,-17%,·,?,·,·,7%
CC(Oc1ccc2c(-c3ccccc3)cc(=O)oc2c1)C(=O)NC(Cc1c[nH]c2ccc(O)cc12)C(=O)O (centres undefined),6%,·,-77*,-3%,·,1%
Cc1cccc(CCNC(=O)C2CCCN(c3ncnc4c3nc3n4CCCCC3)C2)c1 (centres undefined),-19%,?,?,-15%,?,?
CO[C@@H]1/C=C\CC(=O)N2CCC[C@@H]2C(=O)OC[C@@H](C)C(=O)OC[C@H]1C,·,·,·,-1%[12.9 µM],·,·
O=C(O)[C@H]1CN[C@H](C(=O)O)C1,19%,·,·,-7%,·,·
CCN(C(=O)c1cc(S(=O)(=O)N2CCCC2)cn1C)c1ccc(OC)cc1,54%,-12%[46.1 µM],-33,·,·,·
CCSc1nc2c([nH]c3ccccc32)c(=O)n1-c1cccc(OC)c1,-26%,?,-63*,·,·,·
CCOc1cc(C(=O)N/N=C/c2ccsc2)cc(OCC)c1OCC,2%,?,14,5%,?,?
COc1ccc(CNc2cc([N+](=O)[O-])ccc2OC)cc1,·,-1%,-74*,-21%,-3%,?
O=c1[nH]c(=S)ccn1C1OC(CO)C(O)C1O (centres undefined),-12%,·,16,·,·,30%
Cc1ccc(-c2noc(-c3ccc(N4CCCC4)c([N+](=O)[O-])c3)n2)cc1,0%,-3%[46.1 µM],?,·,?,·
COc1cccc(NS(=O)(=O)c2ccc3c(c2)CCN3C(C)=O)c1,18%,-23%,-64*,-1%,?,1.6µM*
CC1CCc2sc(C(=O)N(C)CC(=O)Nc3ccc(N4CCOCC4)cc3)cc2C1 (centres undefined),-9%,-6%,-68*,-15%,-3%,0%
CC(=O)Nc1ccc(Nc2nc(C)c([N+](=O)[O-])c(Nc3ccccc3)n2)cc1,?,?,-22,0%,?,?
Nc1nc(N2CCN(C(=O)c3ccco3)CC2)nc2ccc(Br)cc12,-15%,?,·,-18%,?,11µM*
COc1ccc(C)cc1Nc1n[n+](-c2ccccc2)c(-c2c(OC)ccc3ccccc23)s1,?,·,-101*,·,·,32µM*
CCN1C(C(=O)c2ccccc2)=C(OC(=O)c2ccccc2OC)c2ccccc2S1(=O)=O,-26%,?,-73*,·,-24%[46.1 µM],·
CCCCN(CCCNC(=O)Cn1nc(CC)n2c(cc3sc(C)cc32)c1=O)Cc1ccccc1,-8%,·,-25,-2%,·,8.9µM*
COc1ccc(N(C(=O)Cc2cccs2)C(C(=O)NC2CCCC2)c2ccncc2)cc1OC (centres undefined),-7%,-1%,70,-5%,10%[46.1 µM],18%
CCC(=O)Nc1ccc2nc(SCCOc3ccc(C)cc3)sc2c1,4%,-15%[46.1 µM],?,·,-6%[46.1 µM],·
CCOC(=O)CC1CCCCN1C(=O)c1ccc2oc(CCc3ccccc3)nc2c1 (centres undefined),1%,·,-35,5%,·,10µM*
CCOc1ccc2oc(=O)cc(CN3CCN(Cc4ccc(F)cc4)CC3)c2c1,-28%,25%[46.1 µM],-12,·,?,·
CC(C)(C)C1CCc2onc(C(=O)Nc3sc4c(c3C(N)=O)CCCC4)c2C1 (centres undefined),7%,2%[46.1 µM],24,·,-33%[46.1 µM],·
SMILES,FMDV antiviral,LASV entry inh,HCMV antiviral,Giardia FBPA inh,MARV entry inh,HCV inh
CCOC(=O)c1c(CSc2ccccc2)oc2ccc(O)cc12,-20%,?,24,-5%,?,?
CC(=O)c1c(C)[nH]c(C(=O)OCC(=O)N2CCN(S(=O)(=O)c3ccc(C)cc3C)CC2)c1C,20µM*,?,30,-5%,-28%,?
CCOc1cc(/C=N/Nc2ncnc(Cl)c2N)ccc1O,-17%,8%,-38,?,0%,-22%
COc1cc(/C=N/NC(=O)c2ccc(Cl)cc2)ccc1OCC(=O)N1CC(C)OC(C)C1 (centres undefined),-23%,-16%,54,-1%,?,17%
Cc1csc2c(N3CCN(C(=O)c4ccc(C(C)(C)C)cc4)CC3)ncnc12,-21%,·,-63*,-3%,·,?
COc1cc(/C=C2/SC(=O)N(CC(=O)N3CCCC3)C2=O)ccc1Oc1ccc([N+](=O)[O-])cn1,32µM*,4%,?,-12%,-4%,?
CCOc1ccc(S(=O)(=O)N(C(C)=O)c2ccc3oc(C)c(C(=O)OC)c3c2)cc1,?,?,-62*,·,?,·
O=C(CCS(=O)(=O)c1ccc(Br)s1)Nc1cc(C(F)(F)F)cc(C(F)(F)F)c1,?,-1%[46.1 µM],-90*,·,?,·
CN1C/C(=C/c2ccsc2)C(=O)/C(=C/c2ccsc2)C1,28µM*,?,-86*,-30%,5µM*,?
COCCNC(=O)CSc1nc2cc3c(cc2c(=O)n1Cc1ccc(C(=O)NCCc2ccc(OC)c(OC)c2)cc1)OCO3,6%,14%[46.1 µM],68,·,·,·
COc1ccc(S[C@]2(c3nc(C)no3)CC(=O)N[C@@H]2c2ccc(OC)cc2)cc1,·,·,-2,·,·,·
COc1ccc2c(C)cc(Sc3nnnn3-c3ccccc3)nc2c1,0%,0.79µM*,-101*,-19%,14%,-2%
O=C(CSc1nc2c([nH]c3ccccc32)c(=O)n1-c1ccccc1F)Nc1ccccc1C(F)(F)F,-18%,?,-89*,·,·,·
CCCCCSc1nc2sc3c(c2c(=O)n1-c1ccc(OC)cc1)CCN(C(C)=O)C3,0%,-1%[46.1 µM],?,·,4%[46.1 µM],·
CCOC(=O)Cn1c(COc2ccccc2OC)[n+](C)c2ccccc21,-10%,·,22,·,·,?

# Compound activity deposited in PubChem BioAssay by National Center for Advancing Translational Sciences (NCATS).
